Compound activity (PubChem BioAssay)
Hits are enriched below; roughly 3.5% of the tested compounds scored in any of these assays.
MITF primary: human MITF inhibition, primary screen; AID 1259374; 0.91% of 650,000 active; AlphaScreen MITF homodimerization, bead proximity signal; inhibition, % at 2.6 µM; in the data active = inhibition above about 50%;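 also: 0% = vehicle wells with protein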
GPR151 activ: activates the human receptor GPR151 | Q8TDV0 | PathHunter beta-arrestin GPR151 cells, luminescence | activation, % at 11.2 µM | 1% of 650,000 active; in the data active = activation above about 4.9%;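 also: 0% = median of compound wells and 100% = cells with positive control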
Target sequence (Q8TDV0 whole entry, looked up): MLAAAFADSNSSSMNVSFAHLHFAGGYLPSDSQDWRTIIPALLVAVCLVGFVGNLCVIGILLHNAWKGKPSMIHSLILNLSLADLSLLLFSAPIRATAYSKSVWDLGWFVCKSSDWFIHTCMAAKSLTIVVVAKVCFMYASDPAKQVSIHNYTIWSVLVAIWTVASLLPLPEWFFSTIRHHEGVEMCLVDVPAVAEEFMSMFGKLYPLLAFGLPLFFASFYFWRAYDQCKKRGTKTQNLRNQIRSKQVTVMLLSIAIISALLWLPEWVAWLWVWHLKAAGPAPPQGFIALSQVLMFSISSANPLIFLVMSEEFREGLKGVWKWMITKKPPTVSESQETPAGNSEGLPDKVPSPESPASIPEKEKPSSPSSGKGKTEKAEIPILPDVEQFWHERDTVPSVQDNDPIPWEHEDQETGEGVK
FBW7 activator: human FBW7 E3 ligase activation, primary screen; Q969H0; AlphaScreen FBW7–phospho-cyclin E peptide binding, activator screen; normalized activity (activation), % at 26.1 µM; 0.13% of 650,000 active; AID 1259310; in the data active = normalized activity above about 1.9%;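 also: purified mutant Fbw7 with reduced substrate affinity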
TEAD-YAP inh: TEAD-YAP interaction inhibition; HEK-TIYL cells, TEAD-Gal4/YAP UAS-luciferase luminescence; inhibition, % at 9.12 µM; 1.4% of 640,000 active; in the data active = inhibition above about 32%;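 also: 0% = median of test compound wells and 100% = reference inhibitor wells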
* = called active by the depositor; ! = repeats disagree.

SMILES | MITF primary | GPR151 activ | FBW7 activator | TEAD-YAP inh
CCN(CC)C(=O)CSc1nc2ccccc2c(=O)n1CCc1ccc(OC)c(OC)c1 | 4 | 3 | 0 | 4
COc1cc(/C=C(\C#N)C(=O)Nc2ccc(O)cc2)cc(Cl)c1O | 3 | 0 | 0 | 54*
CCCCNc1nc2ccccc2c2nc(-c3cccnc3)nn12 | 6 | 1 | 0 | 4
O=C(Nc1ccc(Br)cc1)c1nc[nH]c1C(=O)Nc1ccccc1[N+](=O)[O-] | 2 | 0 | 0 | 2
COc1ccc2cc3c(N)nn(C(=O)c4ccco4)c3nc2c1 | 0 | 1 | 0 | 59*
Cc1ccsc1C(=O)Nc1nc2ccc(S(C)(=O)=O)cc2s1 | 3 | -12 | 0 | 62*
O=C(COC(=O)c1ccccc1C(F)(F)F)c1ccc([N+](=O)[O-])cc1 | -10 | 0 | 0 | 38*
CN(C)/C=C/C=C1\CCC/C(=C\N(C)C)C1=O | 52* | 0 | -1 | -14
O=C(COc1ccc(Cl)cc1)Nc1nccs1 | 1 | -3 | 0 | 19
CC(Oc1ccccc1)C(=O)Nc1ccc(S(N)(=O)=O)cc1 (configuration not stated) | -21 | 1 | 0 | 1
COc1ccc(/C=N/NC(=O)c2cc(C(C)(C)C)[nH]n2)cc1O | 0 | 1 | 0 | -3
CCOc1ccc(-c2cc(=O)c3cc(O)ccc3o2)cc1 | 8 | -1 | 0 | 47*
CC(=O)NC(c1ccc2cccnc2c1O)c1cccc2ccccc12 (configuration not stated) | 46 | 0 | -2 | 82*
CC1=C(C(=O)OCc2ccc3c(c2)OCO3)C(c2ccc([N+](=O)[O-])cc2)NC(=O)N1 (configuration not stated) | 4 | 0 | 0 | 76*
O=C(CCCn1c(SCC(=O)NC2CCCCC2)nc2ccccc2c1=O)NCc1ccccc1Cl | -3 | 0 | 0 | -4
NC(=O)c1ccc(-c2ccc(C(N)=O)s2)cc1 | 17 | -4 | 0 | -6
CCc1c(N(C)C)nc2n(c1=O)CCS2 | 0 | 1 | 0 | 4
O=C1CC(Cl)C(=O)N1c1ccc(F)cc1 (configuration not stated) | 10 | 0 | 0 | 1
O=C(Cc1ccc(F)cc1)Nc1c2c(nn1-c1ccc([N+](=O)[O-])cc1)CSC2 | 13 | -1 | 1 | 8
NC(=O)COc1cc(O)c2c(=O)cc(-c3ccccc3)oc2c1 | 10 | 0 | 1 | 5
Cc1nc2ccccc2c2c1CC(C(C)(Cl)Br)O2 (configuration not stated) | -4 | 0 | 0 | 34*
O[N+]1=CC=CCC1=S.On1ccccc1=S.[Zn] | -113 | 2 | 0 | 100*
CCC(C)C(=O)NCc1nnc2n1CCN(Cc1ccc3ccccc3c1)CC2 (configuration not stated) | 22 | 0 | 0 | 15
CC(C)(C)c1ccc(C(=O)Nc2nc3ccccc3s2)cc1 | 10 | 1 | 0 | 39*
COc1ccc(/C=N\NC(=O)CC23CC4CC(CC(C4)C2)C3)c(OC)c1 | 8 | 2 | 0 | -1
SMILES | MITF primary | GPR151 activ | FBW7 activator | TEAD-YAP inh
COC(=O)c1[nH]c2c(c1C)C(=O)CC(c1cc(OC)ccc1OC)C2 (configuration not stated) | -5 | 0 | 0 | 46*
Cn1cc(-c2ccc3cnc(Nc4ccc(-n5cnc(N6CCCC(O)C6)n5)cc4)nc3c2)cn1 (configuration not stated) | 2 | -3 | 0 | 90*
Nc1ncnc(N/N=C/c2cccnc2)c1[N+](=O)[O-] | -1 | -3 | 0 | 20
COc1ccc(C=Nc2ccccc2C(N)=O)c2ccccc12 | 24 | 0 | 0 | 60*
O=C(Nc1cccc(O)c1)c1cc(-c2ccc(Br)cc2)on1 | 7 | -6 | 1 | 74*
CCN(CC)C(=O)C1CCCN(c2nc(Nc3ccccc3)c3[nH]cnc3n2)C1 (configuration not stated) | 0 | 3 | 0 | 48*
Nn1c(SCc2cc(=O)oc3cc(O)c(O)cc23)nnc1-c1ccncc1 | 85* | 0 | -1 | -6
Cc1ccc(C(=O)Oc2cc(N)n(S(=O)(=O)c3ccc(C)cc3)n2)cc1 | 10 | 1 | 0 | -13
COC(=O)c1ccc(C2C(C(=O)OC3CCCCC3)=C(C)Nc3ncnn32)cc1 (configuration not stated) | 10 | 4 | 0 | 7
COc1cccc(OCCCCNC(C)(C)C)c1 | 6 | 1 | 0 | 3
COc1ccc(CNS(=O)(=O)c2cnc[nH]2)cc1 | -1 | 1 | 0 | -3
FC(F)(F)c1cccc(-c2cnc3ccc(NCCc4cccnc4)nn23)c1 | 21 | 1 | 1 | 37*
Cc1nc2cc(F)ccc2n1C1CCN(S(=O)(=O)c2ccccc2F)CC1 | 6 | 0 | 0 | 5
Cc1nc2c(C(=O)NCc3ccco3)cnn2c(C)c1Cc1ccccc1Cl | -1 | -1 | 0 | -3
CCn1c(SCC(=O)Nc2cc(C)ccc2C)nc2c(oc3ccccc32)c1=O | -3 | 1 | 0 | 3
CCC(=O)N1CCC(=O)Nc2ccccc21 | 21 | -1 | 0 | -10
COc1cccc(C2=NC(c3ccc(Br)cc3)NC(c3cc(Br)ccc3O)C2)c1 (configuration not stated) | 0 | 3 | 0 | 1
Oc1ccc2ccccc2c1/C=N/c1ccccn1 | 1 | 0 | 0 | 1
Cc1cc(C)c(NC(=O)CC2Sc3ccccc3NC2=O)c(Cl)c1 (configuration not stated) | 8 | 1 | 0 | 37*
CN(CC1OCCO1)C(=O)c1cn2ccsc2n1 | 6 | 2 | -1 | -8
CC(=O)NC1=NN(C(C)=O)C2(S1)C(=O)N(CCc1ccccc1)c1ccc(C)cc12 (configuration not stated) | -9 | 1 | 0 | 0
O=C(Nc1ccc2c(c1)OCCO2)c1ccccc1NC(=S)NCCN1CCOCC1 | -7 | -8 | 0 | 73*
Cc1nc2c(C(=O)NCC3CCCO3)cnn2c(C)c1Cc1ccccc1 (configuration not stated) | 0 | 0 | 0 | -3
O=c1c2c(-c3ccccc3)csc2ncn1-c1ccc(Br)cc1 | 5 | 3 | 0 | -4
Cc1ccc(OCC(=O)Nc2ccc(CN3CCOCC3)cc2)c(C)c1 | -6 | -1 | 0 | 9
SMILES | MITF primary | GPR151 activ | FBW7 activator | TEAD-YAP inh
Cn1nc(CC(=O)Nc2ccc(Cl)cc2)c2ccccc2c1=O | 19 | -1 | 1 | 39*
Nn1cnnc1N/N=C/c1ccc(O)c(O)c1 | 88* | -1 | -1 | -5
COc1ccc(-c2nc3ncnc(NC4CC4)c3[nH]2)cn1 | 1 | 1 | 0 | 8
Cn1ncc(-c2ccnc(Nc3ccc(N4CCOCC4)cc3)c2)c1N | 0 | 0 | 0 | 35*
Fc1ccccc1C1CC(c2ccccc2)=NN1c1ccccc1 (configuration not stated) | 6 | 0 | 3.3* | 6
Oc1c(CN2CCOCC2)cc(COCc2ccccc2)c2cccnc12 | 86* | -1 | -1 | 74*
CN1CCN(c2ccc([N+](=O)[O-])cc2C(=O)c2ccc(Cl)cc2)CC1 | -8 | 2 | 0 | 41*
Oc1ccc(O)c(/C=N\Nc2nnc3c(n2)[nH]c2ccccc23)c1 | 22 | 2 | 0 | 50*
COC1CCCC(C(=O)Nc2nc(-c3ccc4c(c3)CCN4C(C)=O)c(C)s2)C1 (configuration not stated) | -8 | -1 | 1 | -6
